From the supplement of paper PMC10849652 come the findings set out here.

Targets with a hit are over-represented here; the source holds about 7,900 in all. About 0.6% of all pairs of compound and target were hits. Unmarked numbers belong to inactive results.

Sequence of UniProt O00233 (O00233 whole entry, looked up): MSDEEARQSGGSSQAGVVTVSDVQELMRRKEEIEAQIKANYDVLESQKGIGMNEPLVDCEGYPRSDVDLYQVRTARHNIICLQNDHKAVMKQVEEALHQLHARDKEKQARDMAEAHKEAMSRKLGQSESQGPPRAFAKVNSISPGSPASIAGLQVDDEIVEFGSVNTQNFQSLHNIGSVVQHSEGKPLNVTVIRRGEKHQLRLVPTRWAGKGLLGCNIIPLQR
Sequence of UniProt Q15111 (Q15111 whole entry, looked up): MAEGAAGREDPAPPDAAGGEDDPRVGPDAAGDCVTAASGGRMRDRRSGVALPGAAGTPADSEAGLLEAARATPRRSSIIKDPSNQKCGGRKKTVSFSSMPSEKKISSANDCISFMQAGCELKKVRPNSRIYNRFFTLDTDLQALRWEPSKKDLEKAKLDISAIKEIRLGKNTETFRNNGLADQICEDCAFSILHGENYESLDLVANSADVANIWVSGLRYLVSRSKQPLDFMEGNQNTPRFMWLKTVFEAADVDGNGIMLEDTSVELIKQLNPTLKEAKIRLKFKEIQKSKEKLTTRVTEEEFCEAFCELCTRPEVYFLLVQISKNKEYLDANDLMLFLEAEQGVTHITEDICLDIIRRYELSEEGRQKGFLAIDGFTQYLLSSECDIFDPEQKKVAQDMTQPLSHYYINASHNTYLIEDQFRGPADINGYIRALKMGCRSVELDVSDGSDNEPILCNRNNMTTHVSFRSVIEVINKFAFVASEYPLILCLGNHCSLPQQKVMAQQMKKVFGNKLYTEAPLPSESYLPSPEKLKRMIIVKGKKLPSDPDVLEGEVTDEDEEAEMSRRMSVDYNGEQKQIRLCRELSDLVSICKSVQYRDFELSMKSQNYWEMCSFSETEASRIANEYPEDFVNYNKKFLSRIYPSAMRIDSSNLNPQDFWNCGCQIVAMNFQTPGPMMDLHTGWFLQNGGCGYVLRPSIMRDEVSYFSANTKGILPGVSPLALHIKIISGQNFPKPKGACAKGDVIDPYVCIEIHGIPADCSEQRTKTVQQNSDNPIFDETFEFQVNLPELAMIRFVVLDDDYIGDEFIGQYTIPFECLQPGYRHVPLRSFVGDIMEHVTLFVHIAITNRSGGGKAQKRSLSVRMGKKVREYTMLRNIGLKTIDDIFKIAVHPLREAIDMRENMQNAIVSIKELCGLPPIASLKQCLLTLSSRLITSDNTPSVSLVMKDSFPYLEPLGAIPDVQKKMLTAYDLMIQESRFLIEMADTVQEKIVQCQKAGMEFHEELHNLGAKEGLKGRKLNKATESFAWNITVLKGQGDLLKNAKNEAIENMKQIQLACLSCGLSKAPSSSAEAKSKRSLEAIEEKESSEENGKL
Sequence of UniProt Q15121 (Q15121 whole entry, looked up): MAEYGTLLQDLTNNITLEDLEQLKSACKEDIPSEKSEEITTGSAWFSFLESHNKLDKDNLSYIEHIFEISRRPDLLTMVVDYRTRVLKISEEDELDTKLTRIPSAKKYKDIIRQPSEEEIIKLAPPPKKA
Sequence of UniProt Q86T03 (Q86T03 whole entry, looked up): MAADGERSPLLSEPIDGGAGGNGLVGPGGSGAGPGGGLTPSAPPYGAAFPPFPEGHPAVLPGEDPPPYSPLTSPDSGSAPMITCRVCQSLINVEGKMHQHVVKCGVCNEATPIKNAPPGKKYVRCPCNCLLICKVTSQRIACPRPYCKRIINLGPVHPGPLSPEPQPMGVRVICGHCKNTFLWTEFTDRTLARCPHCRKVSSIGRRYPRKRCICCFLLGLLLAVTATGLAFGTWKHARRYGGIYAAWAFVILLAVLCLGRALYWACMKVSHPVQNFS
Sequence of UniProt Q15366 (Q15366 whole entry, looked up): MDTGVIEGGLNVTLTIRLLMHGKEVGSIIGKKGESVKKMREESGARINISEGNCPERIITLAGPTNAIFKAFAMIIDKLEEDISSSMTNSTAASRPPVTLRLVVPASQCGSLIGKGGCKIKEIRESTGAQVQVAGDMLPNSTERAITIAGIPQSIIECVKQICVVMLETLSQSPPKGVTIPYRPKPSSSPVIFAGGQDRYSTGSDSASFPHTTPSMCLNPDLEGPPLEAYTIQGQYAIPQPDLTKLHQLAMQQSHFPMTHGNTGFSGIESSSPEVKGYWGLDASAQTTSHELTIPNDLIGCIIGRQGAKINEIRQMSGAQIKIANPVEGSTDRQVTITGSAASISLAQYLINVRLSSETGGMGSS
Sequence of UniProt Q92871 (Q92871 whole entry, looked up): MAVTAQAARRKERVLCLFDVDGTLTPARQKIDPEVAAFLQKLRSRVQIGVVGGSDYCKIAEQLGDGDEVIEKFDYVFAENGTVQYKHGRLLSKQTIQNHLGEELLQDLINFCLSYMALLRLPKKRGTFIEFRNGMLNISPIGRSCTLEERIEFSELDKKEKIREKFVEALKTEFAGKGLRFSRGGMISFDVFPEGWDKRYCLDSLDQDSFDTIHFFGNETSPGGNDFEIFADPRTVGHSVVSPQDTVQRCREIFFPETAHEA
Sequence of UniProt Q6L8Q7 (Q6L8Q7 whole entry, looked up): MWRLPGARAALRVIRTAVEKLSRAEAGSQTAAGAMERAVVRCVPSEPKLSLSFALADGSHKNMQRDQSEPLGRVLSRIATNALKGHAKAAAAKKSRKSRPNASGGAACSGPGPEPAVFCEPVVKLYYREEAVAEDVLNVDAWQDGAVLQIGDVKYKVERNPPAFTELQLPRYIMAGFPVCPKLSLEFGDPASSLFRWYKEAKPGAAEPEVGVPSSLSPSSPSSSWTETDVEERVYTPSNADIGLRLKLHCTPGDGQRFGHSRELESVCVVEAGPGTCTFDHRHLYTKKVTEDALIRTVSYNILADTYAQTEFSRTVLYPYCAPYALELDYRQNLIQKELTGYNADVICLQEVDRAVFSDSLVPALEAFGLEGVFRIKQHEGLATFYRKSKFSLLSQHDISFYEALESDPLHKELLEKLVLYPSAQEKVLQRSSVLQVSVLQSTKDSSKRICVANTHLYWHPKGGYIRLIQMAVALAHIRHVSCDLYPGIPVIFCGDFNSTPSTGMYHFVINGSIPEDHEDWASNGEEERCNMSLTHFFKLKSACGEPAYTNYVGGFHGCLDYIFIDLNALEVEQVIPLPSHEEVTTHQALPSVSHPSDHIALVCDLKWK
Sequence of UniProt Q8IZL8 (Q8IZL8 whole entry, looked up): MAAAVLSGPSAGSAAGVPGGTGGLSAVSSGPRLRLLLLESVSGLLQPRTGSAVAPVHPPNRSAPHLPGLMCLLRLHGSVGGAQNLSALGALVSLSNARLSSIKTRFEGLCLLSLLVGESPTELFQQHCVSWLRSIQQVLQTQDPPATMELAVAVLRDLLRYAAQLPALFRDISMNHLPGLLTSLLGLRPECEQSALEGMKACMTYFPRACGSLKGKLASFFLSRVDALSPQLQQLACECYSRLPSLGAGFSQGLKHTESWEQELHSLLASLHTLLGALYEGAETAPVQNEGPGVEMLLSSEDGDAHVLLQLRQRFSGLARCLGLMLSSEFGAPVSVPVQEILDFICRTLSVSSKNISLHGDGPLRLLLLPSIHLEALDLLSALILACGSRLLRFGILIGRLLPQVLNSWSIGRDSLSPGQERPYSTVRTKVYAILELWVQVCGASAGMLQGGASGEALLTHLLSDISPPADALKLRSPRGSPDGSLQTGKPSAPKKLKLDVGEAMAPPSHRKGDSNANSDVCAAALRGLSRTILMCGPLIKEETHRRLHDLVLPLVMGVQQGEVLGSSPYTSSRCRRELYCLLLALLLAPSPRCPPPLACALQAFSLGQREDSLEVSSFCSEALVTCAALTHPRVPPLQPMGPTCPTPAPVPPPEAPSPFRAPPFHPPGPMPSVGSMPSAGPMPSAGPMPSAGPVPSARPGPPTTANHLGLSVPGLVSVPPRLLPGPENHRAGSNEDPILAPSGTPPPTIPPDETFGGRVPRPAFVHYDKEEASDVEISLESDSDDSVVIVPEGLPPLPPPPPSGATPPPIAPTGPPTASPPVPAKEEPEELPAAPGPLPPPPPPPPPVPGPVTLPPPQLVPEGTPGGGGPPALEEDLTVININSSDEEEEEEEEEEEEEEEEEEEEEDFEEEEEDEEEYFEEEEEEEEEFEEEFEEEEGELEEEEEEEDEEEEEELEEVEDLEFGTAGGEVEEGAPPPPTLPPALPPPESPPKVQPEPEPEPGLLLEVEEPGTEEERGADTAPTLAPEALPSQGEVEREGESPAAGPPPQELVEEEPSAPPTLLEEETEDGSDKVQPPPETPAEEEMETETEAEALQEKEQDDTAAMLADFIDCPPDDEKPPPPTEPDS
Sequence of UniProt P17980 (P17980 whole entry, looked up): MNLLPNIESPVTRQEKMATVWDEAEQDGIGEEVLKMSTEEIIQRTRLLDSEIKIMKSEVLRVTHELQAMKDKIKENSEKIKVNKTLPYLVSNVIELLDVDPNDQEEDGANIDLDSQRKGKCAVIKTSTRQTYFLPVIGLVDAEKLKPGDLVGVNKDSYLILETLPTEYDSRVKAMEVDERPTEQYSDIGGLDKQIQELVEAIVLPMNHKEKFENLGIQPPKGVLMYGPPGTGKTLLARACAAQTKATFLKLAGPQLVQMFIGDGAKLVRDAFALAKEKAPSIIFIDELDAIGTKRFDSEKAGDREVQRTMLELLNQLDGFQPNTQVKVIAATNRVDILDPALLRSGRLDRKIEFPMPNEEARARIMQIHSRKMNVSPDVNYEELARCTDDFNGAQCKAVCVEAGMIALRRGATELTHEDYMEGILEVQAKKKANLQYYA
Sequence of UniProt O00628 (O00628 whole entry, looked up): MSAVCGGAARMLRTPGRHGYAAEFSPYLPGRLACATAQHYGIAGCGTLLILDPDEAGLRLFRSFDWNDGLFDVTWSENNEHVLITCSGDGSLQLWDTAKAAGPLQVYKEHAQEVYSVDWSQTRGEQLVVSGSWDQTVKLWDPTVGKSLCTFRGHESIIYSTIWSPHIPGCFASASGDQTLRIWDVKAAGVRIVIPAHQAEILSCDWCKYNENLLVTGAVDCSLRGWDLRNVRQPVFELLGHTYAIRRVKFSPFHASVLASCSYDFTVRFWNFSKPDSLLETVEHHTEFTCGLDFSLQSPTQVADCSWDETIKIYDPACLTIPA
Sequence of UniProt Q15004 (Q15004 whole entry, looked up): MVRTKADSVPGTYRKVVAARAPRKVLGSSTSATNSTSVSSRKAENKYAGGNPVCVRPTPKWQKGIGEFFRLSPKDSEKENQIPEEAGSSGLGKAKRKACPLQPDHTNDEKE

Compound in the assay: c1cn2cc(-c3ccc4cn[nH]c4c3)nc(Nc3ccc(N4CCOCC4)cc3)c2n1 [entospletinib]
As to the kind of experiment: log2 fold change, soluble protein after heating vs DMSO (PISA); higher = thermal stabilisation; K562 cells, 10 uM, 30 min; active = over 0.2 and 3.5 SD of the protein, either way, in both replicates (recomputed). In outline: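 K562 cells at 2×10^6 cells/mL were exposed to 10 μM compound for 30 min, then aliquots were heated for 3 min across 48°C-58°C, pooled, and extracted in PBS containing 0.5% NP-40 at 4°C. The supernatant after 21,000xg for 90 min was taken as soluble protein and measured by TMTpro 16plex LC-MS/MS with channel sums equalised. Thermal stability is reported relative to control samples, with values from duplicates. Fold changes are given on a log2 scale.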
As to POLR2D (UniProt O15514), the log2 fold change was 0.162.

PEX7 (UniProt O00628): the log2 fold change was -0.01.

As to PEA15 isoform 2 (UniProt Q15121), the log2 fold change is 0.009.

For the target PRKCB isoform 2 (UniProt P05771), the log2 fold change was -0.012.

As for PCBP2 isoform 3 (UniProt Q15366), the log2 fold change was 0.009.

As to PLCL1 (UniProt Q15111), the log2 fold change was -0.099.

Consider PIP4K2B (UniProt P78356), for which the log2 fold change was -0.04.

With PDE12 (UniProt Q6L8Q7), the log2 fold change was -0.033.

As for PKN1 isoform 2 (UniProt Q16512), the log2 fold change was 0.014.

On to PRMT7 (UniProt Q9NVM4), for which the log2 fold change was 0.055.

In the case of PCNT (UniProt O95613), the log2 fold change is 0.14.

For PPT2 isoform 3 (UniProt Q9UMR5), the log2 fold change is -0.04.

Consider PSMC3 (UniProt P17980), for which the log2 fold change is 0.

In the case of POP1 (UniProt Q99575), the log2 fold change is 0.027.

On to PBK (UniProt Q96KB5), for which the log2 fold change is 0.109.

Consider PSME4 (UniProt Q14997), for which the log2 fold change was -0.003.

Take PXK (UniProt Q7Z7A4): the log2 fold change was 0.009.

For the target PAK4 (UniProt O96013), the log2 fold change is -0.002.

Consider PMM2 (UniProt O15305), for which the log2 fold change is -0.194.

For the target PELP1 (UniProt Q8IZL8), the log2 fold change was -0.041.

For PIGH (UniProt Q14442), the log2 fold change is -0.034.

As for PCNX1 (UniProt Q96RV3), the log2 fold change is 0.179.

As for PDE4DIP isoform 4 (UniProt Q5VU43), the log2 fold change was 0.018.

PCLAF (UniProt Q15004): the log2 fold change was -0.132.

For PMM1 (UniProt Q92871), the log2 fold change was -0.415 (active).

Regarding PIP4P1 isoform 2 (UniProt Q86T03), the log2 fold change was 0.028.

Turning to PPT1 (UniProt P50897), the log2 fold change is 0.057.

In the case of POGZ (UniProt Q7Z3K3), the log2 fold change was 0.101.

Regarding POLR2E (UniProt P19388), the log2 fold change was 0.032.

For the target PDSS2 (UniProt Q86YH6), the log2 fold change is -0.152.

On to RAB11FIP1 (UniProt Q6WKZ4), for which the log2 fold change was -0.018.

For the target PDE2A (UniProt O00408), the log2 fold change was 0.015.

PIK3CB (UniProt P42338): the log2 fold change was 0.033.

For the target PFAS (UniProt O15067), the log2 fold change was -0.399 (active).

Take PSMD9 (UniProt O00233): the log2 fold change is -0.034.

As for PRPF38B (UniProt Q5VTL8), the log2 fold change was 0.032.

Regarding PLBD1 (UniProt Q6P4A8), the log2 fold change is 0.011.

Regarding PDE4DIP (UniProt E9PS60), the log2 fold change is -0.01.

Take PTPN23 (UniProt Q9H3S7): the log2 fold change was -0.031.
